{"source": "the supplement of paper PMC6992640", "data": [{"test_system": "WHIM30 (cells of a triple-negative basal-like breast cancer xenograft)", "test": "cell viability of combination (% of vehicle); higher = less cytotoxic", "conditions": "1 µM; 72 h; partner dose: 10 nM", "experimental": "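PDX cells were treated for 72 h with each drug at 1 µM plus carfilzomib (10 nM; 100 nM for WHIM2). Luciferase viability is expressed as percent of vehicle.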", "values": [{"smiles": "CN(C)CC=CC(=O)Nc1cc2c(Nc3ccc(F)c(Cl)c3)ncnc2cc1OC1CCOC1.O=C(O)C=CC(=O)O.O=C(O)C=CC(=O)O", "note": "(centres undefined) [Afatinib dimaleate] + CC(C)C[C@H](NC(=O)[C@H](CCc1ccccc1)NC(=O)CN1CCOCC1)C(=O)N[C@@H](Cc1ccccc1)C(=O)N[C@@H](CC(C)C)C(=O)[C@@]1(C)CO1 [Carfilzomib]", "cell viability of combination": 12.9}, {"smiles": "O=C1C=CC=CC1=C1NC(=C2C=CC=CC2=O)N(c2ccc(C(=O)O)cc2)N1", "note": "[Deferasirox] + CC(C)C[C@H](NC(=O)[C@H](CCc1ccccc1)NC(=O)CN1CCOCC1)C(=O)N[C@@H](Cc1ccccc1)C(=O)N[C@@H](CC(C)C)C(=O)[C@@]1(C)CO1 [Carfilzomib]", "cell viability of combination": 23.7}, {"smiles": "COCCOC(=O)C1=C(C)NC(C)=C(C(=O)OCC=Cc2ccccc2)C1c1cccc([N+](=O)[O-])c1", "note": "(centres undefined) [Cilnidipine] + CC(C)C[C@H](NC(=O)[C@H](CCc1ccccc1)NC(=O)CN1CCOCC1)C(=O)N[C@@H](Cc1ccccc1)C(=O)N[C@@H](CC(C)C)C(=O)[C@@]1(C)CO1 [Carfilzomib]", "cell viability of combination": 19.2}, {"smiles": "Nc1ccc2cc3ccc([NH3+])cc3nc2c1.Nc1ccc2cc3ccc([NH3+])cc3nc2c1.O=S(=O)([O-])[O-]", "note": "[Proflavine Hemisulfate] + CC(C)C[C@H](NC(=O)[C@H](CCc1ccccc1)NC(=O)CN1CCOCC1)C(=O)N[C@@H](Cc1ccccc1)C(=O)N[C@@H](CC(C)C)C(=O)[C@@]1(C)CO1 [Carfilzomib]", "cell viability of combination": 11.2}]}]}
